This is an account of results in PubChem BioAssay AID1332 (Southern Research Institute, 2008).

≈ marks a conversion by molar mass, not a printed value. Screen size: about 1,100 compounds; about 170 (15%) were called active. How the calls were made is not given here. The list is a sample of the results. Bounds are passed on as bounds.

This experiment is described as follows: Confirmatory growth inhibition assay, mycobacterium tuberculosis h37rv, with cytotoxicity (AID 1332).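 On CC50: Vero cells exposed to compounds for 72 hours.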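 On IC50: bacteria incubated 7 days before adding Alamar blue readout reagent.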 The following applies: M. tuberculosis H37Rv growth inhibition; CC50: measured here: Vero cell cytotoxicity; IC50: measured here: IC50 H37Rv replicates.
Consider `CC(C)NC[C@@H](O)COc1cccc2ccccc12`, for which the IC50 is over 20 µg/mL and the compound was called inactive.
For `O=c1cc(-c2ccc(O)cc2)oc2c(C3O[C@H](CO)[C@@H](O)[C@H](O)[C@H]3O)c(O)cc(O)c12` (some centres not stated), the IC50 is over 20 µg/mL and the call was inactive.
Regarding `CC(=O)N=c1sc(S(N)(=O)=O)nn1C`, the IC50 is over 20 µg/mL and the compound was called inactive.
With `CC1CS(=O)(=O)CCN1N=Cc1ccc([N+](=O)[O-])o1` (configuration not stated), the half-maximal inhibitory concentration (IC50) amounted to 2.74 µg/mL (≈ 9.55 µM) and the result was active.
Consider `CCn1cc(C(=O)O)c(=O)c2cnc(N3CCCC3)nc21`, for which the IC50 is over 20 µg/mL and the result was inactive.
Turning to `CC(=O)Oc1ccc(C(c2ccc(OC(C)=O)cc2)c2ccccn2)cc1`, the IC50 was over 20 µg/mL and the compound was classed as inactive.
On the same counts, the results for `N=C(N=C(N)N)N1CCOCC1` are over 20 µg/mL and “inactive”.
Taken in the same sequence, the figures for `CC(C)(C)C(=O)OCOC(=O)[C@@H]1N2C(=O)[C@@H](NC(=O)[C@H](N)c3ccccc3)[C@H]2SC1(C)C` were over 20 µg/mL and “inactive”.
As for `CCC(c1ccc(O)cc1)C(CC)c1ccc(O)cc1` (configuration not stated), the IC50 is over 20 µg/mL and the result was inactive.
Taken in the same sequence, the figures for `COc1ccc2cc3[n+](cc2c1OC)CCc1cc2c(cc1-3)OCO2` were over 20 µg/mL and “inactive”.
In the case of `CN[C@H](CC(C)C)C(=O)N[C@H]1C(=O)N[C@@H](CC(N)=O)C(=O)N[C@H]2C(=O)N[C@H]3C(=O)N[C@H](C(=O)N[C@H](C(=O)O)c4cc(O)cc(O)c4-c4cc3ccc4O)[C@H](O)c3ccc(c(Cl)c3)Oc3cc2cc(c3O[C@@H]2OC(CO)[C@@H](O)[C@H](O)[C@H]2O[C@H]2C[C@](C)(N)[C@H](O)[C@H](C)O2)Oc2ccc(cc2Cl)[C@H]1O` (some centres not stated), the IC50 is 1.06 µg/mL (≈ 0.732 µM) and the compound was called active.
In the case of `O=C(O)C1(O)C[C@H](O)C(O)[C@@H](O)C1` (some centres not stated), the IC50 is over 20 µg/mL and the result was inactive.
Take `CCC[C@@H]1C[C@@H](C(=O)N[C@@H](C2O[C@H](SC)[C@H](O)[C@@H](O)[C@H]2O)[C@H](C)Cl)N(C)C1` (some centres not stated): the IC50 turned out to be 0.395 µg/mL (≈ 0.929 µM) and the compound was called active.
As to `CCC[C@@H]1C[C@@H](C(=O)N[C@@H]([C@H]2O[C@H](SC)[C@H](O)[C@@H](O)[C@@H]2O)[C@@H](C)O)N(C)C1`, the IC50 stood at 11.6 µg/mL (≈ 28.5 µM) and the result was active.
As to `C=C(C)[C@@H]1C2C(=O)O[C@H]1[C@H]1OC(=O)[C@@]34OC3C[C@]2(O)[C@@]14C` (some centres not stated), the IC50 is over 20 µg/mL and the call was inactive.
On to `O=C(OCC(O)CO)c1ccccc1Nc1ccnc2cc(Cl)ccc12` (configuration not stated), for which the IC50 is over 20 µg/mL and the call was inactive.
On to `COc1cc(C(=O)OCCCN2CCCN(CCCOC(=O)c3cc(OC)c(OC)c(OC)c3)CC2)cc(OC)c1OC`, for which the IC50 is over 20 µg/mL and the call was inactive.
On the same counts, the results for `CNCC(O)C(O)C(O)C(O)CO` (configuration not stated) are over 20 µg/mL and “inactive”.
Take `NCc1ccccc1CC(=O)N[C@@H]1C(=O)N2C(C(=O)O)=C(CSc3nnnn3CC(=O)O)CS[C@H]12`: the IC50 was found to be 13.8 µg/mL (≈ 26.6 µM) and the compound was called active.
On to `CN(C)CCCOc1nn(Cc2ccccc2)c2ccccc12`, for which the IC50 was over 20 µg/mL and the result was inactive.
As to `CNCC(O)c1ccc(OC(=O)C(C)(C)C)c(OC(=O)C(C)(C)C)c1` (configuration not stated), the IC50 is over 20 µg/mL and the result was inactive.
On to `CC(=O)N(CC(C)C(=O)O)c1c(I)cc(I)c(N)c1I` (configuration not stated), for which the IC50 is over 20 µg/mL and the outcome was inactive.
As for `CCCCN(CCCC)CCCOC(=O)c1ccc(N)cc1`, the IC50 was over 20 µg/mL and the result was inactive.
In the case of `CC1=C(C(=O)O)N2C(=O)[C@@H](NC(=O)[C@H](N)c3ccc(O)cc3)[C@H]2SC1`, the IC50 was over 20 µg/mL and the compound was called inactive.
Taken in the same sequence, the figures for `COc1cc(N)c(Cl)cc1C(=O)N[C@H]1CCN(CCCOc2ccc(F)cc2)C[C@H]1OC` were 9.3 µg/mL (≈ 20 µM) and “active”.
Turning to `CN1CCC(=C2c3ccccc3CC(=O)c3sccc32)CC1`, the IC50 was over 20 µg/mL and the result was inactive.
In the case of `CCCc1cc(=O)[nH]c(=S)[nH]1`, the IC50 is over 20 µg/mL and the compound was classed as inactive.
On the same counts, the results for `CCCCOc1ccc(OCCCN2CCOCC2)cc1` are over 20 µg/mL and “inactive”.
As for `COc1ccc(C(=O)c2ccccc2)c(O)c1`, the IC50 is over 20 µg/mL and the compound was called inactive.
Turning to `COc1cc(/C=C/C(=O)N2CCC=CC2=O)cc(OC)c1OC`, the CC50 is 1.53 µg/mL (≈ 4.82 µM), the IC50 came out at 11.4 µg/mL (≈ 36.1 µM) and the call was active.
Consider `CC(C)(C)NCC(O)COc1ccccc1C1CCCC1` (configuration not stated), for which the IC50 is over 20 µg/mL and the result was inactive.
Regarding `O=C1C(CCS(=O)c2ccccc2)C(=O)N(c2ccccc2)N1c1ccccc1` (configuration not stated), the IC50 was over 20 µg/mL and the compound was called inactive.
For the compound `C[C@@H]1O[C@@H](O[C@H]2[C@H](Oc3cc(O)c4c(c3)O[C@H](c3ccc(O)cc3)CC4=O)O[C@H](CO)[C@@H](O)[C@@H]2O)[C@H](O)[C@H](O)[C@H]1O`, the IC50 was over 20 µg/mL and the call was inactive.
For the compound `CN1CCCCC1CCN1c2ccccc2Sc2ccc(S(C)=O)cc21` (configuration not stated), the IC50 was over 20 µg/mL and the call was inactive.
For the compound `CC(=O)Nc1cc2ccccc2oc1=O`, the IC50 was over 20 µg/mL and the compound was called inactive.
On the same counts, the results for `CC(=O)[C@H]1CC[C@H]2[C@@H]3C=CC4=CC(=O)CC[C@@]4(C)[C@@H]3CC[C@]12C` are over 20 µg/mL and “inactive”.
Turning to `C=C(C)[C@@H]1CC[C@]2(CO)CC[C@]3(C)[C@H](CC[C@@H]4[C@@]5(C)CC[C@H](O)C(C)(C)[C@@H]5CC[C@]43C)[C@@H]12`, the CC50 is over 6 µg/mL, the IC50 is over 20 µg/mL and the compound was called inactive.
Turning to `C[C@H](NCCc1ccc(O)cc1)[C@H](O)c1ccc(O)cc1`, the IC50 was over 20 µg/mL and the call was inactive.
On the same counts, the results for `CC(C)(C)CC(C)(C)c1ccc(OCCOCC[N+](C)(C)Cc2ccccc2)cc1` are 8 µg/mL and “active”.
Taken in the same sequence, the figures for `Cc1cccc(N(C)C(=S)Oc2ccc3ccccc3c2)c1` were over 20 µg/mL and “inactive”.
